# The campaign covered roughly 340,000 compounds. About 12,000 (3.5%) were called active. Another 18% or so got no clear call; they are omitted. Shown is part of a subset that was picked to be rich in actives. A number with no mark means an inactive call. Calls come from the whole dose curve; as a rule, active = well fitted inhibition curve with a large enough effect; inconclusive = small, poorly fitted or top-dose-only effect, or another doubt; inactive = no such curve, though single readings can be large or run the other way.
# Assay: qHTS Assay for Inhibitors of Hepatitis C Virus (HCV)
# Details: Huh7.5.1 HCVcc-Cre infection, luciferase reporter, 44 h; series mostly up to 41.8 µM; activity change, negative = inhibition: at the top concentration
# Outline: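 1,000 cells/well; 4 h culture; + compound; + HCVcc-Cre (~0.5 moi); 44 h; luciferase substrate, RT 15 min; read 15 sec.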
# % is set by controls: 0 for no effect and ±100 for the full control effect; potency is the fitted concentration of half-maximal effect.
SMILES,"activity change, negative = inhibition",Potency
O=C(NNc1nc(N2CCCC2)nc(N2CCCC2)n1)c1ccccc1,-16.4%,
O=C(COC(=O)c1cnccn1)Nc1ccc(Cl)cc1C(F)(F)F,4.23%,
CCN(C(=O)CSc1nnnn1-c1ccccc1OC)C1CCS(=O)(=O)C1 (stereo not drawn),7.75%,
COC(=O)C1=C(C)NC(=S)NC1c1ccc(OCC(=O)N2CC(C)OC(C)C2)c(OC)c1 (stereo not drawn),10.3%,
COc1ccc(C(CNC(=O)c2cc(S(=O)(=O)Nc3cccc(C)c3)ccc2C)N2CCCC2)cc1 (stereo not drawn),-23%,
CC1=CC(C)(C)Nc2ccc(OC(=O)CN3C(=O)C4CCCCC4C3=O)cc21 (stereo not drawn),,11.2 µM (active)
O=C(c1ccccc1)c1ccc(OCC(O)CN2CCCC2)cc1 (stereo not drawn),2.19%,
CCOc1ccc(-c2cc(C)[n+](CCN(CC)CC)c(-c3ccc(OCC)cc3)c2)cc1,,11.2 µM (active)
CCCc1nc2ccccc2c(C(=O)OCc2nnc(-c3cc(OC)c(OC)c(OC)c3)o2)c1CC,,2.82 µM (active)
CC(=O)N(Cc1cc(=O)[nH]c2ccccc12)c1ccc(C)cc1C,19.2%,
CCOc1ccccc1-c1cc(C(=O)N/N=C(\C)c2cccnc2)c2ccccc2n1,-26.8%,
O=C(N/N=C/c1cccnc1)c1cc2ccccc2cc1O,5.01%,
CN(C)C(=O)CCc1ccc2c3c([nH]c2c1)[C@]1(C)[C@@H](C(=O)N2CCCCC2)C[C@H](CC(=O)NCCC2=CCCCC2)C(=O)N1CC3,7.48%,
O=C1c2ccccc2S(=O)(=O)N1CC(O)Cn1c2ccccc2c2ccccc21 (stereo not drawn),12.3%,
COc1ccc(C(C)(C)C)cc1NC(=O)CCN1C(=O)C2CCCCC2C1=O (stereo not drawn),2.14%,
CC(C)(C)C(=O)COC(=O)c1cc(S(=O)(=O)N2CCCCC2)ccc1N1CCOCC1,-3.73%,
Cc1ccc(S(=O)(=O)c2cc3c(=O)n4cccc(C)c4nc3n(CCc3ccccc3)c2=N)cc1C,8.56%,
COc1ccc(S(=O)(=O)Nc2ccc(S(=O)(=O)N3CCCCC3)cc2)cc1OC,-1.61%,
COc1ccc(C)cc1NC(=O)c1cc(-c2ccccc2)nc2c1cnn2C(C)C,-27.2%,
NS(=O)(=O)c1ccc(CCNC(=O)CN2C(=O)c3ccccc3S2(=O)=O)cc1,2.87%,
O=C(Cn1cnc2c(OCc3ccccc3)ncnc21)NCCCn1ccnc1,5.21%,
COc1cc(OC)cc(C(=O)NNC(=O)Cc2cccs2)c1,-4.33%,
O=C1[C@@H](c2ccccc2)[C@@H](c2ccccc2)N1c1cccnc1,,5.01 µM (active)
CC(=O)c1cc(CN2CCC(C(=O)Nc3cccc(-c4cscn4)c3)CC2)cs1,,10 µM (active)
Nc1cc2c(cc1Br)-c1ccc(F)cc1C2=O,,12.6 µM (active)

SMILES,"activity change, negative = inhibition",Potency
O=C(Nc1cccc(NC(=O)c2cccc(F)c2)c1)c1ccccc1,-10.3%,
COc1ccc(-n2nnnc2SCc2nc(N)nc(N3CCOCC3)n2)cc1,-19.5%,
Brc1ccccc1/C=N/Nc1nc2ccccc2o1,-26.3%,
CCN1C(=O)[C@@H]2[C@@H](c3ccc(-c4ccc(OC)cc4)c(OC)c3)N3CCC[C@@]3(C(=O)OC)[C@@H]2C1=O,-15.4%,
CC1=C(C(N)=O)C(c2ccc(Br)cc2)n2ncnc2N1 (stereo not drawn),6.56%,
COc1ccc(S(=O)(=O)N2CCOC2CNC(=O)C(=O)NCc2ccncc2)cc1C (stereo not drawn),-10.5%,
CC[C@]12c3[nH]c4ccc(OC)cc4c3CCN1C(=O)C(CC(=O)NCCN1CCOCC1)C[C@@H]2C(=O)N1CCN(C(=O)C2CC2)CC1 (stereo partly drawn),-14.4%,
CCOc1ccc(C(CC(=O)O)NC(=O)Cc2ccccc2)cc1OC (stereo not drawn),20%,
CC(=O)N1CCCc2cc(S(=O)(=O)CCC(=O)N3CCN(c4ccccc4)CC3)ccc21,-6%,
O=C(Cn1cnc2ccccc2c1=O)NNC(=O)c1ccccc1F,17.9%,
C=CCC1(CC=C)CCCN1C(=O)c1cc(COc2ccc(-n3cncn3)cc2)on1,,5.01 µM (active)
CCOc1ccc(CC(=O)Nc2ccc(S(=O)(=O)Nc3cc(C)on3)cc2)cc1OCC,-0.179%,
NC(=O)COC(=O)/C=C/c1ccc2ccccc2n1,-4.15%,
CCOc1ncccc1C(=O)OCC(=O)Nc1cccc(S(=O)(=O)N2CCCCCC2)c1,-5.14%,
CCCN(C(=O)COC(=O)CNS(=O)(=O)c1ccc(NC(C)=O)cc1)C1CCS(=O)(=O)C1 (stereo not drawn),18.2%,
CN(C)c1ccc(-n2cccc2/C=C2/SC(=Nc3ccc(F)cc3)NC2=O)cc1,-22%,
Cc1ccc(C(=O)c2ccc(N3CCN(C)CC3)c([N+](=O)[O-])c2)cc1,,10 µM (active)
CCOc1ccc(S(=O)(=O)NCCC(=O)NCC2CCCO2)cc1 (stereo not drawn),12.1%,
CCc1ccc(Nc2n[n+](-c3ccccc3)c(-c3cccc(Cl)c3Cl)s2)cc1,,10 µM (active)
CCN(CC)CCCNC(=O)c1c(O)c2cc(F)cc3c2n(c1=O)C(C)CC3 (stereo not drawn),,10 µM (active)
CCC(C)NC(=O)c1ccc(NC(=O)CC2SC(N3CCCCC3)=NC2=O)cc1 (stereo not drawn),8.14%,
O=C(/C=C/c1ccc([N+](=O)[O-])o1)NNC(=O)c1ccc(F)cc1,,14.1 µM (active)
CCc1noc(C)c1C(=O)Nc1nc2ccc(OC)cc2s1,-17.2%,
O=C(CCNC(=O)c1ccccc1Cl)NN=Cc1ccco1,16%,
COc1ccccc1-n1nnnc1SCC(=O)NC(=O)Cc1ccccc1,3.1%,

SMILES,"activity change, negative = inhibition",Potency
CC(=O)c1cccc(-c2ccc(CN3C(CC(C)C)C(=O)N(Cc4cn(CC5CCCCC5)nn4)CCS3(=O)=O)cc2)c1 (stereo not drawn),-21% [at 8.37 µM],
O=C(COC(=O)c1ccc(O)cc1O)c1ccc2c(c1)OCCO2,-6.11%,
Cc1nc(N)sc1-c1ccccc1,-10.6%,
COc1cc(/C=N/NC(=O)c2cc(-c3ccccc3C)nc3ccccc23)cc(OC)c1O,-9.28%,
Cn1c(Nc2cccc(Cl)c2)nc2ccccc21,-15.3%,
CCOc1ccc(NC(=O)CSc2nncn2C)cc1,28.2%,
Nc1c(C(=O)OCC(=O)Nc2ccc(OC(F)F)cc2)[nH]c(=O)[nH]c1=O,1.46%,
CS(=O)(=O)N1CCN(c2ccc(C(=O)NC3C4CC5CC(C4)CC3C5)cc2[N+](=O)[O-])CC1 (stereo not drawn),,11.2 µM (active)
O=C(NC1CCCCC1)c1cc([N+](=O)[O-])ccc1N1CCOCC1,-8.15%,
O=C(CN1CCOCC1)Nc1ccccc1,-2.17%,
Oc1ccc(/C=N/Nc2nc(-c3ccccc3F)nc3ccccc23)c(O)c1,,11.2 µM (active)
O=C(CCc1ccccc1Cl)Nc1ccc(S(=O)(=O)Nc2nccs2)cc1,1.35%,
CCCS(=O)(=O)N1CCCC(C(=O)N2CCN(c3ccccc3)CC2)C1 (stereo not drawn),-7.58%,
COc1ccc(CCNc2nc(C)cc(C)n2)cc1OC,-14.5%,
CCSc1nsc(NC(=O)Nc2cccc(C(C)=O)c2)n1,,11.2 µM (active)
CSCCC(NC(=O)c1ccco1)C(=O)Nc1cc(C)ccn1 (stereo not drawn),30.5%,
CCOC(=O)c1c(NC(=O)CSc2nnc(CN3CCOCC3)n2C)sc2c1CCCC2,,22.4 µM (active)
O=C1C(=O)N(c2ccccc2)C(c2ccccc2)C1c1ccccc1 (stereo not drawn),-16.7%,
O=S(=O)(NC1CC1)c1ccc2c3c(cccc13)CC2,-28%,
CCOC(=O)c1c(NC(=O)CSc2nnc(C)c(=O)[nH]2)sc2c1CCC2,2.84%,
CC1CCCCC1NC(=O)c1cc(=O)[nH]c2ccccc12 (stereo not drawn),1.65%,
COc1ccccc1-c1nnc(-c2ccc(F)cc2)o1,2.16%,
COc1cccc(NC(=O)CSc2nnc(C3CCCCC3)n2N)c1,-4.82%,
CNC[C@H](CC1CCCCC1)NC[C@H](NCCC1CCCC1)[C@H](C)O,,11.2 µM (active)
CCOc1ccc(-n2c(O)c(/C=N/Nc3nc(C)cc(C)n3)c3ccccc3c2=O)cc1,,2.24 µM (active)

SMILES,"activity change, negative = inhibition",Potency
O=C(NCCCN1CCOCC1)c1cc(-c2ccc(Cl)cc2)on1,,11.2 µM (active)
COc1ccc(CCOC2OC(CO)C(OC(=O)/C=C/c3ccc(O)c(OC)c3)C(O[C@H]3O[C@@H](C)[C@H](O)[C@@H](O)[C@H]3O)C2O)cc1O (stereo partly drawn),-1.52%,
CC(OC(=O)Cc1ccc(F)cc1)C(=O)N1CCc2ccccc21 (stereo not drawn),13.6%,
CCc1cccc(CC)c1NC(=S)NCc1ccc2[nH]c(C)cc2c1,,14.1 µM (active)
Cc1ccc(C(=O)NNC(=O)OC(C)(C)C)c(Cl)c1,-1.05%,
C=CCn1c(=N)n(CC(O)COc2ccc(OC)cc2)c2ccccc21 (stereo not drawn),,5.62 µM (active)
Cc1ccc(NC(=O)CN(C)C(=O)Cn2nnc(-c3ccccc3)n2)cc1,4.12%,
COc1ccc(CCC(=O)c2ccc(OC)cc2)cc1,3.1%,
CC(C)CN(C(=O)COC(=O)c1ccc2ccccc2c1)c1c(N)n(Cc2ccccc2)c(=O)[nH]c1=O,-2.77%,
COc1cc(OC)cc(C(=O)Nc2ccc(S(=O)(=O)Nc3cc(C)on3)cc2)c1,21.4%,
Cc1ccc(N(Cc2cc3ccccc3[nH]c2=O)C(=O)c2cccs2)cc1,-18.6%,
CCOc1ccc(NC(=O)COc2ccc(C(=O)NC3CCCc4ccccc43)cc2OC)cc1 (stereo not drawn),1.4e-06%,
O=C(CNC(=O)c1cc(S(=O)(=O)N2CCOCC2)ccc1N1CCCC1)Nc1ccc(F)c(F)c1,5.03%,
CC(=O)Oc1ccc(-c2nc3c(C)cccc3c(=O)o2)cc1,-18.5%,
O=S(=O)(Nc1ccc(O)c2ccccc12)c1ccc(OC(F)(F)F)cc1,-0.296%,
COc1ccc(CNC(=O)CN2C(=O)c3ccccc3S2(=O)=O)cc1,-10.1%,
COc1ccc(/C=C2\SC(=S)N(CCCC(=O)NC3CCCC3)C2=O)cc1OC,-0.548%,
COc1cccc(Nc2nc(N)c([N+](=O)[O-])c(NCc3ccco3)n2)c1,,10 µM (active)
COc1ccc(OCCCC(=O)OC(C)C(=O)Nc2ccccc2[N+](=O)[O-])cc1 (stereo not drawn),0.431%,
Cc1ccc(C(=O)O)c(NC=O)c1OCc1ccccc1,14.3%,
CC(=O)Nc1ccc(OCC(O)CN2CCN(c3ccccc3Cl)CC2)cc1 (stereo not drawn),3.6%,
COC(=O)c1c(NC(=O)C2CC(C)=C(C)CC2C(=O)O)sc2c1CCCCC2 (stereo not drawn),0.726%,
COc1ccccc1NC(=O)CSc1nc2sc3c(c2c(=O)n1-c1ccccc1)CCN(C)C3,-9.03%,
